Inconclusive results are not listed. Where a call stands in place of a potency, no number is given. Unmarked numbers belong to inactive results. The source made the active and inactive calls. Calls follow the shape of the dose curve; as a rule, active = well fitted inhibition curve with a large enough effect; inconclusive = small, poorly fitted or top-dose-only effect; inactive = no such curve, though single readings can be large or run the other way. Square brackets hold non-standard residues; d marks the D form. Peptide text beside a SMILES is read from it. * marks the point of attachment. pGlu = O=C1CC[C@@H](C(=O)O)N1; Thz = O=C(O)[C@@H]1CSCN1; PhAc = O=C(Cc1ccccc1)*

In the first assay the target is Retinaldehyde dehydrogenase 3 (Homo sapiens) (UniProt P47895). As to the kind of experiment: qHTS for Inhibitors of the Aldehyde Dehydrogenase Family (ALDH1A3) Validation screen (AID 2061312). Also: nearly all actives have a fitted effect of over 45% in size. The note with it: ALDH1A3 enzyme inhibition qHTS validation, fluorescence; series mostly up to 84.7 µM. (In qHTS, concentration-response curves come from the screen itself.)
For the molecule `CC(C)c1ccccc1OC(=O)NCCc1ccc2ccccc2c1`, the Potency entry was “inactive”.
On the same count and under the same terms, with `CCN1CCN(Cc2ccc(NC(=O)c3ccc(C)c(Oc4ncnc5[nH]c(C)cc45)c3)cc2C(F)(F)F)CC1` the entry was “inactive”.
Same read-out and setting: with `CCCC(Nc1nc(-c2ccc(NC(=O)NCC)c(OC)c2)ncc1C)c1cccnc1` (stereo not given) the entry was “inactive”; with `CNC(=O)O[C@H]1COc2ccc(N3CCN(C4COC4)CC3)cc2[C@@H]1NC(=O)c1ccc(F)cc1`, “inactive”; with `CC(NCCCc1cccc(C(F)(F)F)c1)c1cccc2ccccc12` (stereo not given), “inactive”.
The same measure, in the same setting: next, `CCCCc1ccc(C(=O)Nc2cc(-c3ccc(Cl)cc3)nn2-c2ccc(Cl)cc2)cc1`: “inactive”; `O=C(Nc1cccc(C(F)(F)F)c1)Nc1ccc(Br)cc1-c1nn[nH]n1`: “inactive”.
Consider `O=C(NCCCN1CCC2(CC1)OCc1ccccc12)[C@H]1CCCN1Cc1ccccc1`, for which the Potency result was “inactive”.
On the same count and under the same terms, with `CCc1cc2c(=O)c(-c3nc4ccccc4s3)coc2c(CN2CCCCC2)c1O` the entry was “inactive”.
Same read-out and setting: next, `CCOC(=O)CNC(=O)[C@@H]1CCCN1C(=O)Cc1ccccc1` (PhAc-Pro-Gly-OEt): “inactive”; `CCCCOc1cc(C(=O)OCCN(CC)CC)ccc1N`: “inactive”; `CC(C)(C)c1cc(Br)cc([C@H](CC(=O)O)NC(=O)CNC(=O)c2cc(O)cc(NC3=NCC(O)CN3)c2)c1` (stereo not given in full): “inactive”.
Still for that read-out and setting: next, `Cc1cc(C(=O)N2CCCCc3ccccc32)ccc1CNC(=O)N1CCC[C@H]1C(=O)N(C)C`: “inactive”.
With `Cc1nc(C(=O)N2CCC[C@H]2Cc2nnc(-c3ccccc3)o2)c(-c2ccccc2F)s1`, the Potency entry is “inactive”.
Same read-out and setting: with `NS(=O)(=O)c1ccc(N2N=C(c3ccccc3)CC2c2ccccc2)cc1` (stereo not given) the entry was “inactive”; with `C[C@H](Oc1cc(-c2cnn(C3CCNCC3)c2)cnc1N)c1c(Cl)ccc(F)c1Cl`, “inactive”.
Still for that read-out and setting: with `Nc1ncnc2c1c(-c1ccc(Oc3ccccc3)cc1)nn2[C@@H]1CCCNC1` the entry was “inactive”.
On the same count and under the same terms, with `CC1(C)CC(NC(=O)C(=O)Nc2ccc(Br)cc2)CC(C)(C)N1` the entry was “inactive”; with `CCCCS(=O)(=O)NC(Cc1ccc(OCCCCC2CCNCC2)cc1)C(=O)O` (stereo not given), “inactive”.
Turning to `CCOC(=O)C(CCc1ccccc1)NC1CCCN2CCCC(C(=O)O)N2C1=O` (stereo not given), the Potency result is “inactive”.
Same read-out and setting: with `CN1CCC(Nc2nc(Nc3ccc(Oc4ccccc4)cc3)c3c(=O)[nH]cc(Br)c3n2)CC1` the entry was “inactive”; with `C[C@@H](NC(=O)c1cc(C(=O)N[C@@H](Cc2ccccc2)[C@H](O)CNC2CC2)cc(N(C)S(C)(=O)=O)c1)c1ccccc1`, “inactive”; with `Cc1cc(C)c(S(=O)(=O)N(Cc2ccc(-c3cccc(S(C)(=O)=O)c3)cc2)Cc2ccc(C(F)(F)F)o2)c(C)c1`, “inactive”.
On the same count and under the same terms, next, `C[C@@H](O)[C@H](NC(=O)c1ccc(C#Cc2ccc(CN3CCOCC3)cc2)cc1)C(=O)NO`: “inactive”; `CC(C)(C)c1ccc2c(c1)CC[C@H]2NC(=O)Nc1cccc2[nH]ncc12`: “inactive”; `COc1c(C)cnc(Cn2cc(C#CCC(C)(C)O)c3c(Cl)nc(N)nc32)c1C`: “inactive”.
Still for that read-out and setting: with `O=C1CC[C@@H](C(=O)N2CSC[C@H]2C(=O)O)N1` ([pGlu]-[Thz]-OH) the entry was “inactive”.
In the case of `O=C(O)C1CN(Cc2ccc(-c3nc4cc(Cc5ccccc5F)ccc4s3)c(F)c2)C1`, the activity change, negative = inhibition is -10% [at 20.1 µM].
As to `Cc1cc(C)c(-n2cc(C)c3c(Cl)nc(C)nc32)c(C)c1`, the Potency result is “inactive”.
On the same count and under the same terms, with `CNC(=O)c1ccccc1Nc1nc(Nc2ccc(N3CCNCC3)cc2)ncc1Cl` the entry was “inactive”; with `CS(=O)(=O)Nc1ccc2oc3c(OC(F)F)ccc(C(=O)Nc4c(Cl)cncc4Cl)c3c2c1`, “inactive”.
The same measure, in the same setting: with `CC(C)(N)c1ncc(-c2ccc(OC(F)(F)F)cc2)[nH]1` the entry was “inactive”.
`COc1cccc(-c2ccc([C@@H](Oc3cc(-c4ccc(C[C@H](N)C(=O)O)cc4)nc(N)n3)C(F)(F)F)cc2)c1`: the Potency entry was “inactive”.
The same measure, in the same setting: next, `CN1CCC(NC(=O)c2cc(-c3c(O)cc(O)cc3Oc3ccc([N+](=O)[O-])cc3)on2)CC1`: “inactive”.
Still for that read-out and setting: with `OCC(O)CN1CCN(c2ccccc2)CC1` (stereo not given) the entry was “inactive”; with `O=C(Nc1ccccc1)c1ccc(Nc2nnc(-c3ccc(O)cc3)c3ccccc23)cc1`, “inactive”.
On the same count and under the same terms, next, `O=C(NCc1ccccc1)c1ccc2c(=O)n(-c3cccc(C(F)(F)F)c3)c(=S)[nH]c2c1`: “inactive”; `COc1ccc2[nH]c3c(-c4cccc5ccccc45)nccc3c2c1`: “inactive”.
As to `CN(C1CCc2c(c3ccccc3n2CC(=O)O)C1)S(=O)(=O)c1ccc(F)cc1` (stereo not given), the Potency entry is “inactive”.
On the same count and under the same terms, next, `CCOC(CN1CCN(CC(C)C(=O)c2ccccc2)CC1)c1ccccc1` (stereo not given): “inactive”.

The next assay has the same target. As to the kind of experiment: qHTS for Inhibitors of the Aldehyde Dehydrogenase Family (ALDH1A3) Primary screen (AID 2061315). The note with it: ALDH inhibition qHTS; series mostly up to 56 µM.
As for `CC(C)c1ccccc1OC(=O)NCCc1ccc2ccccc2c1`, the Potency entry is “inactive”.
For the molecule `CCN1CCN(Cc2ccc(NC(=O)c3ccc(C)c(Oc4ncnc5[nH]c(C)cc45)c3)cc2C(F)(F)F)CC1`, the Potency entry is “inactive”.
Still for that read-out and setting: with `CCCC(Nc1nc(-c2ccc(NC(=O)NCC)c(OC)c2)ncc1C)c1cccnc1` (stereo not given) the entry was “inactive”.
The same measure, in the same setting: next, `CNC(=O)O[C@H]1COc2ccc(N3CCN(C4COC4)CC3)cc2[C@@H]1NC(=O)c1ccc(F)cc1`: “inactive”; `CC(NCCCc1cccc(C(F)(F)F)c1)c1cccc2ccccc12` (stereo not given): “inactive”.
Same read-out and setting: with `CCCCc1ccc(C(=O)Nc2cc(-c3ccc(Cl)cc3)nn2-c2ccc(Cl)cc2)cc1` the entry was “inactive”; with `O=C(Nc1cccc(C(F)(F)F)c1)Nc1ccc(Br)cc1-c1nn[nH]n1`, “inactive”.
For `O=C(NCCCN1CCC2(CC1)OCc1ccccc12)[C@H]1CCCN1Cc1ccccc1`, the Potency result is “inactive”.
The same measure, in the same setting: next, `CCc1cc2c(=O)c(-c3nc4ccccc4s3)coc2c(CN2CCCCC2)c1O`: “inactive”; `CCOC(=O)CNC(=O)[C@@H]1CCCN1C(=O)Cc1ccccc1` (PhAc-Pro-Gly-OEt): “inactive”; `CCCCOc1cc(C(=O)OCCN(CC)CC)ccc1N`: “inactive”.
The same measure, in the same setting: next, `CC(C)(C)c1cc(Br)cc([C@H](CC(=O)O)NC(=O)CNC(=O)c2cc(O)cc(NC3=NCC(O)CN3)c2)c1` (stereo not given in full): “inactive”; `Cc1cc(C(=O)N2CCCCc3ccccc32)ccc1CNC(=O)N1CCC[C@H]1C(=O)N(C)C`: “inactive”.
Same read-out and setting: next, `Cc1nc(C(=O)N2CCC[C@H]2Cc2nnc(-c3ccccc3)o2)c(-c2ccccc2F)s1`: “inactive”; `NS(=O)(=O)c1ccc(N2N=C(c3ccccc3)CC2c2ccccc2)cc1` (stereo not given): “inactive”.
On to `C[C@H](Oc1cc(-c2cnn(C3CCNCC3)c2)cnc1N)c1c(Cl)ccc(F)c1Cl`, for which the Potency entry was “inactive”.
On the same count and under the same terms, next, `Nc1ncnc2c1c(-c1ccc(Oc3ccccc3)cc1)nn2[C@@H]1CCCNC1`: “inactive”; `CC1(C)CC(NC(=O)C(=O)Nc2ccc(Br)cc2)CC(C)(C)N1`: “inactive”.
On to `CCCCS(=O)(=O)NC(Cc1ccc(OCCCCC2CCNCC2)cc1)C(=O)O` (stereo not given), for which the Potency result was “inactive”.
The same measure, in the same setting: next, `CCOC(=O)C(CCc1ccccc1)NC1CCCN2CCCC(C(=O)O)N2C1=O` (stereo not given): “inactive”.
Same read-out and setting: with `CN1CCC(Nc2nc(Nc3ccc(Oc4ccccc4)cc3)c3c(=O)[nH]cc(Br)c3n2)CC1` the entry was “inactive”; with `C[C@@H](NC(=O)c1cc(C(=O)N[C@@H](Cc2ccccc2)[C@H](O)CNC2CC2)cc(N(C)S(C)(=O)=O)c1)c1ccccc1`, “inactive”; with `Cc1cc(C)c(S(=O)(=O)N(Cc2ccc(-c3cccc(S(C)(=O)=O)c3)cc2)Cc2ccc(C(F)(F)F)o2)c(C)c1`, “inactive”.
Same read-out and setting: with `C[C@@H](O)[C@H](NC(=O)c1ccc(C#Cc2ccc(CN3CCOCC3)cc2)cc1)C(=O)NO` the entry was “inactive”; with `CC(C)(C)c1ccc2c(c1)CC[C@H]2NC(=O)Nc1cccc2[nH]ncc12`, “inactive”.
`COc1c(C)cnc(Cn2cc(C#CCC(C)(C)O)c3c(Cl)nc(N)nc32)c1C`: the Potency entry is “inactive”.
The same measure, in the same setting: next, `O=C1CC[C@@H](C(=O)N2CSC[C@H]2C(=O)O)N1` ([pGlu]-[Thz]-OH): “inactive”.
Regarding `O=C(O)C1CN(Cc2ccc(-c3nc4cc(Cc5ccccc5F)ccc4s3)c(F)c2)C1`, the activity change, negative = inhibition is -4.23% [at 11.2 µM].
On to `Cc1cc(C)c(-n2cc(C)c3c(Cl)nc(C)nc32)c(C)c1`, for which the Potency entry was “inactive”.
As for `CNC(=O)c1ccccc1Nc1nc(Nc2ccc(N3CCNCC3)cc2)ncc1Cl`, the Potency result was “inactive”.
Same read-out and setting: with `CS(=O)(=O)Nc1ccc2oc3c(OC(F)F)ccc(C(=O)Nc4c(Cl)cncc4Cl)c3c2c1` the entry was “inactive”; with `CC(C)(N)c1ncc(-c2ccc(OC(F)(F)F)cc2)[nH]1`, “inactive”.
The same measure, in the same setting: with `COc1cccc(-c2ccc([C@@H](Oc3cc(-c4ccc(C[C@H](N)C(=O)O)cc4)nc(N)n3)C(F)(F)F)cc2)c1` the entry was “inactive”; with `CN1CCC(NC(=O)c2cc(-c3c(O)cc(O)cc3Oc3ccc([N+](=O)[O-])cc3)on2)CC1`, “inactive”; with `OCC(O)CN1CCN(c2ccccc2)CC1` (stereo not given), “inactive”.
As for `O=C(Nc1ccccc1)c1ccc(Nc2nnc(-c3ccc(O)cc3)c3ccccc23)cc1`, the Potency entry was “inactive”.
For `O=C(NCc1ccccc1)c1ccc2c(=O)n(-c3cccc(C(F)(F)F)c3)c(=S)[nH]c2c1`, the Potency result is “inactive”.
The same measure, in the same setting: next, `COc1ccc2[nH]c3c(-c4cccc5ccccc45)nccc3c2c1`: “inactive”; `CN(C1CCc2c(c3ccccc3n2CC(=O)O)C1)S(=O)(=O)c1ccc(F)cc1` (stereo not given): “inactive”.
`CCOC(CN1CCN(CC(C)C(=O)c2ccccc2)CC1)c1ccccc1` (stereo not given): the Potency result was “inactive”.
